These compounds were tested against Mitogen-activated protein kinase kinase kinase 9 (Homo sapiens) (UniProt P80192). Details: at 1 µM.
Chain of Mitogen-activated protein kinase kinase kinase 9 (Homo sapiens) (P80192 whole entry, looked up): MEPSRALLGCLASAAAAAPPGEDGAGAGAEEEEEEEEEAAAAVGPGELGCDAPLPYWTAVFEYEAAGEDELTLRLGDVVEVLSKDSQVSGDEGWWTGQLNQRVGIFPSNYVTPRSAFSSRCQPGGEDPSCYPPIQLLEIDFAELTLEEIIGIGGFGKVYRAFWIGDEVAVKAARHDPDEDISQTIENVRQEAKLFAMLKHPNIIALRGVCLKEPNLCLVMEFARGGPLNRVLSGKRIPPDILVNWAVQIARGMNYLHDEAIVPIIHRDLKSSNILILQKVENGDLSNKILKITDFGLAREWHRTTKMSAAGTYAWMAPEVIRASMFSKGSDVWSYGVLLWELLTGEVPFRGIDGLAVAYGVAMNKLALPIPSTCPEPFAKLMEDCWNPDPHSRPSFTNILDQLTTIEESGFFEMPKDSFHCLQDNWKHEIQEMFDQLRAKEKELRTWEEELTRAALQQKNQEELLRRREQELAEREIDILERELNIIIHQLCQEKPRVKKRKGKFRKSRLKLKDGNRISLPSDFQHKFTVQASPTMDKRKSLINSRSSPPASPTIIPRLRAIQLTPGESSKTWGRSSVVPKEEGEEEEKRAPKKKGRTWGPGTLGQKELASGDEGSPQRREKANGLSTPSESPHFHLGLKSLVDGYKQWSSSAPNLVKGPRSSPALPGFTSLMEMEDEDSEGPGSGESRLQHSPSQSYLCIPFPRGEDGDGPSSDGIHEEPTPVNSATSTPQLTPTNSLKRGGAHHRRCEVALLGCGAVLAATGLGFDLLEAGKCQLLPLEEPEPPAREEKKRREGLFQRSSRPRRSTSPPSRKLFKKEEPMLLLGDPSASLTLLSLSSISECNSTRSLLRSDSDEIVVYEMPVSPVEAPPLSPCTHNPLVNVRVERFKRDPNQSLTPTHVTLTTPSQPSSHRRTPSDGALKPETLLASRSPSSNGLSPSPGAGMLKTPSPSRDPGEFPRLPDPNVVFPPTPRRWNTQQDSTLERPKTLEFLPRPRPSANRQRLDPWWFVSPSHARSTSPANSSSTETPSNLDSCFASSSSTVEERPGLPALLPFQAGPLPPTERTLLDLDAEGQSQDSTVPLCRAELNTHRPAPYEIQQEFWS

| Compound | residual activity |
| --- | --- |
| N#C/C(=C(\N)Sc1ccc(N)cc1)c1ccccc1C(F)(F)F | 93% |
| CO[C@H]1C[C@@H]2CC[C@@H](C)[C@@](O)(O2)C(=O)C(=O)N2CCCC[C@H]2C(=O)O[C@H]([C@H](C)C[C@@H]2CC[C@@H](O)[C@H](OC)C2)CC(=O)[C@H](C)/C=C(\C)[C@@H](O)[C@@H](OC)C(=O)[C@H](C)C[C@H](C)/C=C/C=C/C=C/1C | 91% |
| Cc1nc(-c2ccccc2)c(-c2ccncc2)o1 | 106% |
| CC(=O)c1ccc(N2CCOCC2)cc1O | 89% |
| Cc1nc2cc3nc(-c4cccs4)cnc3cc2n1C | 86% |
| Nc1n[nH]c2nnc(-c3c(-c4ccccc4)nn4ccccc34)cc12 | 86% |
| CCN(CC)CCCCN1c2ccccc2Oc2ccc(Cl)cc21 | 93% |
| Cn1cnc2cc3c(Nc4cccc(Br)c4)ncnc3cc21 | 64% |
| CO[C@H]1[C@@H](OC)C[C@H](C)[C@@H](OC)C2=CC(=O)C=C(NC(=O)/C(C)=C/C=C/[C@H](OC)[C@@H](OC(N)=O)/C(C)=C/[C@@H]1C)C2=O | 92% |
| CN(C)c1ccc(/C=C2\C(=O)Nc3ccccc32)cc1 | 39% |
| COc1ccc(S(=O)(=O)N(CCO)c2ccccc2CN(C)C/C=C/c2ccc(Cl)cc2)cc1 | 99% |
| O=Nc1c(-c2c(O)[nH]c3ccccc23)[nH]c2ccccc12 | 6% |
| O=C1NC(=O)/C(=C/c2ccc3c(c2)OC(F)(F)O3)S1 | 96% |
| COc1cc2ncnc(N3CCN(C(=O)Nc4ccc(Oc5ccccc5)cc4)CC3)c2cc1OC | 87% |
| Oc1ccc(-c2nc(-c3ccc(F)cc3)c(-c3ccncc3)[nH]2)cc1 | 54% |
| N#Cc1cnc2cnc(NCc3cccnc3)cc2c1Nc1ccc(F)c(Cl)c1 | 99% |
| CNc1cc2c(Nc3cccc(Br)c3)ncnc2cn1 | 68% |
| O=C1NC(=O)c2cc(Nc3ccc(F)cc3)c(Nc3ccc(F)cc3)cc21 | 86% |

| Compound | residual activity |
| --- | --- |
| COc1cccc(-c2cc(=O)c3ccccc3o2)c1N | 111% |
| Cc1cccc(-c2[nH]c(C(C)(C)C)nc2-c2ccc3c(c2)OCO3)n1 | 99% |
| c1ccc(-c2n[nH]c3c2oc2ccccc23)cc1 | 69% |
| Ic1cccc(CSc2nnc(-c3ccncc3)o2)c1 | 90% |
| CO[C@@H]1[C@H](N(C)C(=O)c2ccccc2)C[C@H]2O[C@]1(C)n1c3ccccc3c3c4c(c5c6ccccc6n2c5c31)C(=O)NC4 | 1% |
| NC(=O)c1ccc2[nH]c(-c3ccc(Oc4ccc(Cl)cc4)cc3)nc2c1 | 89% |
| O=C1Nc2cc(Br)ccc2/C1=C1/Nc2ccccc2/C1=N\O | 21% |
| COc1cc2ncnc(Nc3ccc(Oc4ccccc4)cc3)c2cc1OC | 18% |
| CCOc1cc2ncnc(Nc3cccc(Br)c3)c2cc1OCC | 72% |
| O=c1cc(-c2cccc3c2Sc2ccccc2S3)oc(N2CCOCC2)c1 | 103% |
| c1ccc2c(-c3ccncc3)c[nH]c2c1 | 74% |
| Nc1cccc(-c2cc3c(Oc4cccc(O)c4)ncnc3[nH]2)c1 | 7% |
| Nc1nc(Nc2ccc(S(N)(=O)=O)cc2)nn1C(=S)Nc1c(F)cccc1F | -1% |
| CC(C)n1cnc2c(NCc3ccccc3)nc(NCCCO)nc21 | 97% |
| O=C1NC(=O)/C(=C\c2ccc3nccnc3c2)S1 | 80% |
| O=C(O)c1ccc2c3c1cccc3c(=O)n1c3ccccc3nc21 | 33% |
| COc1cc2ncnc(Nc3ccc(O)c(Br)c3)c2cc1OC | 45% |

The compounds below were run against Mitogen-activated protein kinase kinase kinase 9 (Homo sapiens) (UniProt P80192). Details: at 10 µM.

| Compound | residual activity |
| --- | --- |
| N#C/C(=C(\N)Sc1ccc(N)cc1)c1ccccc1C(F)(F)F | 89% |
| CO[C@H]1C[C@@H]2CC[C@@H](C)[C@@](O)(O2)C(=O)C(=O)N2CCCC[C@H]2C(=O)O[C@H]([C@H](C)C[C@@H]2CC[C@@H](O)[C@H](OC)C2)CC(=O)[C@H](C)/C=C(\C)[C@@H](O)[C@@H](OC)C(=O)[C@H](C)C[C@H](C)/C=C/C=C/C=C/1C | 106% |
| Cc1nc(-c2ccccc2)c(-c2ccncc2)o1 | 102% |
| CC(=O)c1ccc(N2CCOCC2)cc1O | 97% |
| Cc1nc2cc3nc(-c4cccs4)cnc3cc2n1C | 44% |
| Nc1n[nH]c2nnc(-c3c(-c4ccccc4)nn4ccccc34)cc12 | 31% |
| CCN(CC)CCCCN1c2ccccc2Oc2ccc(Cl)cc21 | 102% |
| Cn1cnc2cc3c(Nc4cccc(Br)c4)ncnc3cc21 | 40% |
| CO[C@H]1[C@@H](OC)C[C@H](C)[C@@H](OC)C2=CC(=O)C=C(NC(=O)/C(C)=C/C=C/[C@H](OC)[C@@H](OC(N)=O)/C(C)=C/[C@@H]1C)C2=O | 99% |
| CN(C)c1ccc(/C=C2\C(=O)Nc3ccccc32)cc1 | 16% |
| COc1ccc(S(=O)(=O)N(CCO)c2ccccc2CN(C)C/C=C/c2ccc(Cl)cc2)cc1 | 92% |
| O=Nc1c(-c2c(O)[nH]c3ccccc23)[nH]c2ccccc12 | 1% |
| O=C1NC(=O)/C(=C/c2ccc3c(c2)OC(F)(F)O3)S1 | 99% |
| COc1cc2ncnc(N3CCN(C(=O)Nc4ccc(Oc5ccccc5)cc4)CC3)c2cc1OC | 91% |
| Oc1ccc(-c2nc(-c3ccc(F)cc3)c(-c3ccncc3)[nH]2)cc1 | 12% |
| N#Cc1cnc2cnc(NCc3cccnc3)cc2c1Nc1ccc(F)c(Cl)c1 | 99% |
| CNc1cc2c(Nc3cccc(Br)c3)ncnc2cn1 | 53% |

| Compound | residual activity |
| --- | --- |
| O=C1NC(=O)c2cc(Nc3ccc(F)cc3)c(Nc3ccc(F)cc3)cc21 | 75% |
| COc1cccc(-c2cc(=O)c3ccccc3o2)c1N | 96% |
| c1ccc(-c2n[nH]c3c2oc2ccccc23)cc1 | 39% |
| Ic1cccc(CSc2nnc(-c3ccncc3)o2)c1 | 88% |
| CO[C@@H]1[C@H](N(C)C(=O)c2ccccc2)C[C@H]2O[C@]1(C)n1c3ccccc3c3c4c(c5c6ccccc6n2c5c31)C(=O)NC4 | 1% |
| NC(=O)c1ccc2[nH]c(-c3ccc(Oc4ccc(Cl)cc4)cc3)nc2c1 | 34% |
| O=C1Nc2cc(Br)ccc2/C1=C1/Nc2ccccc2/C1=N\O | 10% |
| COc1cc2ncnc(Nc3ccc(Oc4ccccc4)cc3)c2cc1OC | 4% |
| CCOc1cc2ncnc(Nc3cccc(Br)c3)c2cc1OCC | 26% |
| O=c1cc(-c2cccc3c2Sc2ccccc2S3)oc(N2CCOCC2)c1 | 96% |
| c1ccc2c(-c3ccncc3)c[nH]c2c1 | 60% |
| Nc1cccc(-c2cc3c(Oc4cccc(O)c4)ncnc3[nH]2)c1 | 1% |
| Nc1nc(Nc2ccc(S(N)(=O)=O)cc2)nn1C(=S)Nc1c(F)cccc1F | -1% |
| CC(C)n1cnc2c(NCc3ccccc3)nc(NCCCO)nc21 | 73% |
| O=C1NC(=O)/C(=C\c2ccc3nccnc3c2)S1 | 53% |
| O=C(O)c1ccc2c3c1cccc3c(=O)n1c3ccccc3nc21 | 5% |
| COc1cc2ncnc(Nc3ccc(O)c(Br)c3)c2cc1OC | 11% |

Source: ChEMBL document CHEMBL2218924, “A broad activity screen in support of a chemogenomic map for kinase signalling research and drug discovery” (Biochem J, 2013)
